Laboratory results as given in PubChem BioAssay AID1159580 (chemical genetic matrix, 2015).
Screen size: about 5,500 compounds; about 2,000 (36%) were called active. Roughly 18% stayed inconclusive and do not appear here. No stated cut-off is given here; in the data, active means normalized growth mostly below about 0.91 (no sharp cut-off); inconclusive means no clear call, values can overlap the other calls; inactive means mostly above about 0.92. Some of the results follow.

Assay: chemical genetic growth profiling, strain panel (AID 1159580);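 further: tested at 20 µM; growth read once vehicle control cultures reached saturation at 30 °C; 1 = growth at the plate median or of vehicle wells; lower values mean less growth of the strain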
Details: S. cerevisiae deletion strains, growth OD

Measured: normalized growth

OC[C@H]1O[C@@H](n2cnc3c(NC4CCCCC4)ncnc32)[C@H](O)[C@@H]1O
inactive: locus YAL040C, strain CLN3, active compounds read low 1.04 | locus YCL061C, strain MRC1 (second series), active compounds read low 1.01 | locus YDR363W, strain ESC2, active compounds read low 0.994 | locus YER002W, strain NOP16, active compounds read low 1.01 | locus YGR078C, strain PAC10, active compounds read low 1.05 | locus YMR263W, strain SAP30, active compounds read low 1.01 | locus YMR307W, strain GAS1, active compounds read low 1.01 | locus YNL175C, strain NOP13, active compounds read low 1.01 | locus YNL197C, strain WHI3, active compounds read low 1.01 | locus YNL224C, strain SQS1, active compounds read low 1 | locus YNL322C, strain KRE1, active compounds read low 1.02 | locus YOR083W, strain WHI5 (second series), active compounds read low 0.984 | locus YPL055C, strain LGE1, active compounds read low 0.995
